The values below come from ChEMBL document CHEMBL1201862, “PubChem BioAssay data set” (2004).

About 2,100 (0.53%) of roughly 400,000 compounds were called active. Inconclusive results (about 14%) are left out. The rule behind the calls is not given here. This excerpt belongs to a sample that is enriched for actives.

The target of the assay is Ataxin-2 (Homo sapiens) (UniProt Q99700). Description: qHTS for Inhibitors of ATXN expression. The format is functional.
Ataxin-2 (Homo sapiens), sequence (Q99700 whole entry): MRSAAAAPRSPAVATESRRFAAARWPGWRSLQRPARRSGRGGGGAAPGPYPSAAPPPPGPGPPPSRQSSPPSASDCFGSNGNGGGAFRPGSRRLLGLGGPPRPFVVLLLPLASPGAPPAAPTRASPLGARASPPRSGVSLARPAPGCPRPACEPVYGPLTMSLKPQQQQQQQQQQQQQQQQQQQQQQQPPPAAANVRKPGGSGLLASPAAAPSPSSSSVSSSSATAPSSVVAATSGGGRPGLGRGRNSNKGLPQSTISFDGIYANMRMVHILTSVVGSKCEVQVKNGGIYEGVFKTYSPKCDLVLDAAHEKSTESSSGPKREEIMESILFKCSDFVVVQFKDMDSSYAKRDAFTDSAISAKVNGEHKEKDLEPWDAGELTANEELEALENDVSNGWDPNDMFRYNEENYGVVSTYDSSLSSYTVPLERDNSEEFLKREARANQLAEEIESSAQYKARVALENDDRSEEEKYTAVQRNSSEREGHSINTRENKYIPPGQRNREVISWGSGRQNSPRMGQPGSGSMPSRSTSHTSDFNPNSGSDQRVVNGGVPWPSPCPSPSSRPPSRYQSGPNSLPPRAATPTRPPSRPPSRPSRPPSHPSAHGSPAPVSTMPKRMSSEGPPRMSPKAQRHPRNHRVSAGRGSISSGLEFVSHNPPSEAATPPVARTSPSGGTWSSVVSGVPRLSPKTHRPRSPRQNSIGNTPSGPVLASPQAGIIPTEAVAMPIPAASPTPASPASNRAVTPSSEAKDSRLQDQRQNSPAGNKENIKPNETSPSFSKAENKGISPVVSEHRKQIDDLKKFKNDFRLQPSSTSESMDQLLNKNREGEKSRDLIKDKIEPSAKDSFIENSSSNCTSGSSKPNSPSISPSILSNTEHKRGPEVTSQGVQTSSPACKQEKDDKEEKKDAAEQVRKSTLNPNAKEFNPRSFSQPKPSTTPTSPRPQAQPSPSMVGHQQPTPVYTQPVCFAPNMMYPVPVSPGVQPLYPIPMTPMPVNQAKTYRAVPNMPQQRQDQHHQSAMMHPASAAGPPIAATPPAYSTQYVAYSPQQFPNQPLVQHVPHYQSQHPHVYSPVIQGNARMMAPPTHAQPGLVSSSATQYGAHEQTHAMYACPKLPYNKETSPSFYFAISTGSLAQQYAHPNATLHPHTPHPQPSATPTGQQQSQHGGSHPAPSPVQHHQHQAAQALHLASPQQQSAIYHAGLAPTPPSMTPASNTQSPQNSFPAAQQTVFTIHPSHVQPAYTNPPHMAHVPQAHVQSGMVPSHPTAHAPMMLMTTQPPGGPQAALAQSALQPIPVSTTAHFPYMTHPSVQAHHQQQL
As for `CN(C)C=O.CN(C)c1ccc(/C=C/c2nc3ccccc3c(=O)n2-c2ccc(C(=O)O)cc2)cc1`, the Potency result was “inactive”.

With `N=c1oc2c3c4c(cc2cc1C(=O)Nc1ccccc1)CCCN4CCC3`, the Potency result was “inactive”. The value for `O=C(COC(=O)c1cccnc1O)Nc1ccc(N2CCCCC2)cc1` was “inactive”. On to `O=C(NN/C=C1\C(=O)N(c2ccc(Cl)cn2)C(=O)c2ccccc21)c1ccncc1`, for which the Potency entry is “inactive”. The value for `CN(C)c1ccc(/C=C/C=N/Nc2nc(N3CCOCC3)nc(N3CCOCC3)n2)cc1` was “inactive”; that for `CCN1C(=O)N(CC)C2C1N(CO)C(=O)N2CO` (centres undefined) was “inactive”. Next, `CCCCN(C)CC(O)Cn1cc(/C=C/C(=O)c2ccc(OC)c(OC)c2)c2ccccc21` (centres undefined): “inactive”; `C=CCn1c(=N)c(C(=O)NCCCOC)cc2c(=O)n3cc(C)ccc3nc21`: “inactive”; `CCC1(C)Cc2ccccc2-c2ncnc(O)c21` (centres undefined): “inactive”. Next, `O=C(C1CC(=O)N(c2ccc3c(c2)OCCO3)C1)N1CCN(Cc2ccccc2)CC1` (centres undefined): “inactive”; `Cc1ccc(-c2csc(N3CCN(CCCn4c(-c5ccncc5)nc5ccccc54)CC3)n2)cc1`: 35.5 µM (active); `O=C1N=C(N2CCN(c3ccccc3)CC2)S/C1=C/c1ccco1`: “inactive”.

With `COc1cc(/C=C2\COC/C(=C\c3ccc(O)c(OC)c3)C2=O)ccc1O`, the Potency was 31.6 µM (active). Next, `O=C(Nc1cccc(-c2cn3ccccc3n2)c1)c1cc2ccccc2oc1=O`: 22.4 µM (active). The value for `CC(=O)Oc1ccc2cc(-c3ccccc3)c(=O)oc2c1` was “inactive”; that for `Cc1cc(/C=C(\C#N)C(=O)NCc2cccs2)c(C)[nH]1` was “inactive”; that for `COc1ccc(CNc2nc3ccccc3n2C(C)C)c(O)c1` was “inactive”. On to `CC1C(=O)C(C)C(c2cc(Cl)ccc2O)NC1c1cc(Cl)ccc1O` (centres undefined), for which the Potency is 39.8 µM (active). The value for `CCCNS(=O)(=O)c1ccc2nc(NC(=O)c3ccc(F)cc3)sc2c1` was 39.8 µM (active); that for `CCOCCCN=C(S)NCCNc1nc2ccc(C)cc2cc1C#N` was “inactive”. The value for `Cc1ccc(Nc2cc(C)c(O)c(C)c2)cc1` was “inactive”. The value for `COC(=O)C1=CN(Cc2ccccc2)C=C(C(=O)OC)C1c1cc(F)ccc1F` was “inactive”; that for `CCc1cnc(Nc2nc(C(N)Cc3ccc(Cl)cc3)cs2)nc1` (centres undefined) was 35.5 µM (active); that for `COCCN(CCOC)c1cc(C)c(C#N)c2nc3ccccc3n12` was “inactive”. As to `CCOC(=O)c1c(C)[nH]c(C)c1C(=O)COC(=O)c1ccc([N+](=O)[O-])s1`, the Potency entry is “inactive”. The value for `N=c1c2c(-c3ccccc3)c(-c3ccccc3)n(Cc3ccccc3)c2ncn1CCCn1ccnc1` was 35.5 µM (active); that for `CCCCOC(=O)c1ccc(NC(=O)/C(C#N)=C/c2ccc(-c3ccccc3)o2)cc1` was “inactive”. On to `CCOC(=O)c1c(NC(=O)CCl)sc(CN(C)C)c1-c1ccccc1`, for which the Potency is 37.7 µM (active).

Take `CC(C)c1ccc(CNc2nc(NCC3CC3)nc3ccsc23)cc1`: the Potency is 28.2 µM (active). Consider `CCOc1ccc(N2C(=O)c3[nH]nc(-c4cccs4)c3C2c2cccc(F)c2)cc1` (centres undefined), for which the Potency is 39.8 µM (active). For `Cc1ccc(/C=N/Nc2nc3ccccc3s2)o1`, the Potency entry was “inactive”. The value for `c1csc(CNc2nc(Oc3ccncc3)c3sccc3n2)c1` was “inactive”; that for `COc1cc(OC)c(OC)cc1CN1CCc2nc(Nc3ccc4c(c3)OCCO4)ncc2C1` was “inactive”. For `CCC(=O)NCCCc1nc2ccccc2n1Cc1ccccc1F`, the Potency entry is “inactive”. Next, `CCCCc1cc(=O)oc2cc(OCC(=O)Nc3cccnc3)c(Cl)cc12`: “inactive”; `CC(C)Nc1nc(NCCOc2ccccc2Cl)c2sccc2n1`: 22.4 µM (active). The value for `Cc1[nH]c2ccccc2c1/C=C/c1nc2ccccc2c(=O)n1CCO` was “inactive”; that for `CCOC(=O)N1CCN(Cc2nc3ccc([N+](=O)[O-])cc3c(=O)n2-c2cccc(OC)c2)CC1` was “inactive”.

Take `CS(=O)(=O)c1ncc(Cl)c(C(=O)N(Cc2ccc(Cl)cc2)Cc2ccco2)n1`: the Potency was 6.31 µM (active). Next, `C[C@H]1CN([C@@H](C)CO)S(=O)(=O)c2ccc(Br)cc2O[C@@H]1CN(C)Cc1cccc(F)c1`: 25.1 µM (active); `O=[N+]([O-])c1cc(/C=N/N=C(/Nc2ccccn2)c2ccccn2)ccc1O`: 2.67 µM (active); `CCOc1cc(/C=N\NC(=O)Cc2ccccc2)ccc1OCC(=O)Nc1ccc(C)c(C)c1`: 31.6 µM (active). As for `CC(=O)N/N=C/c1cc(C(C)(C)C)cc(/C=N/NC(C)=O)c1O`, the Potency result is “inactive”. Next, `CCN1CCN(CC(=O)Nc2nc3ccc(C)cc3s2)CC1`: “inactive”; `Cc1ccc(C(C(=O)NCC2CCCO2)N(C(=O)c2snc(C(N)=O)c2N)c2ccccc2F)o1` (centres undefined): “inactive”. The value for `NC(S)=NN=C1c2cc(OCCN3CCOCC3)ccc2-c2ccc(OCCN3CCOCC3)cc21` was 7.94 µM (active); that for `CCOC(=O)c1sc2c(c1C)C(c1cccs1)C1=C(O)CCCC1=N2` (centres undefined) was “inactive”. In the case of `COc1cccc(NC=C2C(=O)CCCC2=O)c1`, the Potency entry was “inactive”. Next, `CCCCc1cc(=O)oc2c(CN(C)C)c(O)ccc12`: “inactive”. Next, `O=C(Cn1cnc2ccccc21)Nc1cccc([N+](=O)[O-])c1`: “inactive”; `O/N=C1\CCCc2ccc3ccccc3c21`: “inactive”; `COc1ccc(OC)c(NC(=O)c2cnc(Nc3ccc(C)c(Cl)c3)c3ccccc23)c1`: “inactive”. `O=C(CCCCCn1c(=S)[nH]c2ccc(N3CCOCC3)cc2c1=O)NCc1cccc(Cl)c1`: the Potency result was “inactive”. Next, `CCCCNC(=O)c1cc2c(=O)n3cccc(C)c3nc2n(Cc2ccccc2)c1=N`: “inactive”; `C[C@@H]1CCCCO[C@H](CN(C)Cc2ccccc2)[C@@H](C)CN([C@H](C)CO)C(=O)c2cc(NS(=O)(=O)c3ccc(Cl)cc3)ccc2O1`: 35.5 µM (active). Turning to `CC(C)C(NC(=O)c1c(F)cccc1F)C(=O)NCCc1ccc(S(N)(=O)=O)cc1` (centres undefined), the Potency entry is “inactive”.

For `CNc1ccc2c3c(cccc13)C(=O)N(C)C2=O`, the Potency entry was “inactive”. For the compound `O=C1/C(=C/Nn2cnnc2)c2ccccc2C(=O)N1c1ccccc1`, the Potency entry was “inactive”. As for `CCOc1ccc2nc(NCCNC(=O)CC)c(C#N)cc2c1`, the Potency result is “inactive”. Regarding `N#Cc1cnn2c(-c3cccc([N+](=O)[O-])c3)ccnc12`, the Potency entry is “inactive”.

As for `Nc1cccc2c1C(=O)N(Cc1nnc(-c3ccccc3Br)o1)C2=O`, the Potency result was “inactive”. Turning to `CCOC(=O)C[n+]1ccc2c([nH]c3ccccc32)c1C`, the Potency result is “inactive”. Take `OC1(c2ccc(F)cc2)CCN(Cc2cccnc2)CC1`: the Potency result was “inactive”. The value for `COCc1nnc(NS(=O)(=O)c2ccc(OC)cc2)s1` was “inactive”.
